# Measurements published in ChEMBL document CHEMBL3988442, “University of Dundee, Small-Polar-MMV Screening Library” (2021).
# Hit rate of the full screen: of about 69,000 compounds, about 950 (1.4%) showed an effect of 50% or more. What follows is part of a selection rich in strong results, with near analogues and random picks from the rest.
# Test system: Mycobacterium tuberculosis
# Test: Cornell M. t heat shock assay; further: in the data most compounds retested in dose-response had high values
# Format: functional, organism-based
# Parameters: dose or concentration left out as unconfirmed
row,SMILES,Percent Effect [%]
1,CCn1ncc2c1C(COC)CN(c1ncc(F)cn1)C2.O=C(O)C(F)(F)F.O=C(O)C(F)(F)F (stereo unspecified),55.18
2,O[C@@H]1CN(Cc2cc(Cl)cc3cccnc23)C[C@@H]1O,-38.19
3,Cc1cc(C2CCCN(CC(=O)N3CCCc4ccccc43)C2)n[nH]1 (stereo unspecified),-30.42
4,O=C(O)C(F)(F)F.O=C([C@@H]1C[C@@H]2CCN(Cc3ccc4c(c3)OCO4)C[C@@H]2O1)N1CCCC1,-15.24
5,Cc1ccc(N2CCC3(CCN(C(=O)N(C)C)CC3)CC2)nn1.O=C(O)C(F)(F)F,0.5325
6,O=C(O)C(F)(F)F.O=C(c1cnccn1)N1CC2(CCN(Cc3ccsc3)C2)C1,-14.16
7,CC(C)Nc1nc(C(=O)Nc2ccccn2)cs1,9.074
8,CCCn1ccnc1CNC(=O)C1COc2cc(OC)ccc2C1 (stereo unspecified),80.42
9,Fc1ccccc1C(CNc1ccncn1)N1CCCC1 (stereo unspecified),-9.26
10,CCN(CCNS(=O)(=O)C1CCOCC1)C(=O)OC(C)(C)C,-7.011
11,CC(CN1CCOCC1)OC(=O)c1ccccc1I.Cl (stereo unspecified),-19.16
12,CCn1ncc2c1C(COC)N(C(=O)c1cccs1)CC2.O=C(O)C(F)(F)F (stereo unspecified),19.39
13,Cc1cnn(C2CN(Cc3noc(-c4ccccc4)n3)C2)c1,31.69
14,O=c1oc2ccccc2n1CCCN1CCCC1c1ccc(O)cc1 (stereo unspecified),-35.87
15,Cc1n[nH]c(C)c1CCC(=O)N[C@@H]1CCC[C@@H](Oc2ccccc2)[C@@H]1O,-15.12
16,Cc1csc(NCC(=O)c2c[nH]c3ccccc23)n1.I,13.99
17,COCCN1CCc2c(CNC(=O)c3nccn3C)cncc2C1.Cl.Cl.Cl,7.945
18,Cl.Cl.O=C(N[C@@H]1CN[C@H]2CCCO[C@H]21)c1cccnc1,-32.33
19,Cc1noc(C)c1CN(C)Cn1c(=O)oc2ccccc21,-12.14

row,SMILES,Percent Effect [%]
1,O=C(O)C(F)(F)F.O=C1CC[C@]2(CC[C@@H](NCc3ccsc3)CC2)N1Cc1ccccc1,-7.125
2,O=C(O)C(F)(F)F.O=C(O)C(F)(F)F.O=C(O)C(F)(F)F.c1cncc(CN2CCCn3nnc(CN4CCCC4)c3C2)c1,-36.4
3,CCC(C)NC(=O)CS(=O)(=O)Cc1ccccc1Cl (stereo unspecified),-5.393
4,O=c1[nH]c(-c2ccccn2)nc2c1CCN(Cc1cccc(O)c1)C2,53.42
5,CCCc1cc(=O)n(CC(N)=O)c(-n2nc(C)cc2C)n1,28.09
6,COc1coc(CN2CCCC(CCc3ccc(F)cc3)C2)cc1=O (stereo unspecified),-2.405
7,CCC(=O)N1C[C@@H]2CCN(c3cnccn3)C[C@@H]2C1.O=C(O)C(F)(F)F,-28.75
8,O=C(NC1CC1)c1cn(C2CCN(c3cc(C4CC4)ncn3)CC2)nn1,61.79
9,Cc1ncc2c(n1)CCCC2NC(=O)c1cnn(Cc2ccccc2)c1 (stereo unspecified),-15.56
10,Cn1ccnc1C(NCc1ccccc1)c1ccc(F)cc1 (stereo unspecified),113.8
11,CC(C)(CO)NCc1ccc(OCc2ccc3c(c2)OCCO3)cc1.Cl,-22.54
12,CCc1n[nH]c(C2CN(Cc3ncc(CC)o3)CCO2)n1 (stereo unspecified),-30.6
13,CCC1(CC)Cc2ccccc2-c2nc(NCCO)[nH]c(=O)c21,-12.78
14,CCC(CN1CCOCC1)n1cncc1-c1ccc2c(c1)CCN2CC.Cl (stereo unspecified),100.9
15,CCN(CC)c1ccc(NC(=O)NCC2CCOC2)cn1 (stereo unspecified),3.627
16,O=C(O)C(F)(F)F.c1ccc(N2CCOC3(CCCN(c4ncccn4)C3)C2)nc1 (stereo unspecified),36.25
17,Cc1nn(C)cc1CN1CCCCCC1c1ccccc1Cl (stereo unspecified),-8.916
18,Cc1cccc(=O)n1CCCNc1nc(N(C)C)nc2c1CCNC2,44.77
19,Cc1cccc(CN2C(=O)CCC23CCNCC3)n1.O=C(O)C(F)(F)F.O=C(O)C(F)(F)F,-5.538

row,SMILES,Percent Effect [%]
1,Cc1nc(CN(C)C2CCN(Cc3nc4ccccc4s3)C2)no1 (stereo unspecified),-21.16
2,CN(C)CCOCC1CN(Cc2cccc(F)c2)Cc2nccn2C1.O=C(O)C(F)(F)F.O=C(O)C(F)(F)F (stereo unspecified),-23.51
3,CCOc1ccc(C(=O)CC(SC2CCCCC2)C(=O)O)cc1 (stereo unspecified),28.66
4,CCOC(=O)N1CC2(CCNCC2)c2cc(Cl)ccc21.Cl,-1.259
5,Clc1cccc(CNC2CCN(CCc3ccncc3)CC2)c1,-16.56
6,Cn1cc(C2CC(=O)NC23CCN(Cc2ccncc2)CC3)cn1.O=C(O)C(F)(F)F.O=C(O)C(F)(F)F (stereo unspecified),-12.84
7,CCc1cccc2c(CC(=O)N(C)CCN(C)C)c(C)[nH]c12.O=C(O)CC(O)(CC(=O)O)C(=O)O,1.394
8,CCCc1cc(=O)[nH]c(-c2cccc(CN3CCN4CCCC4C3)c2)n1 (stereo unspecified),0.7345
9,Cc1ccc(N2CCC3(CC2)CNC(=O)CO3)nn1.O=C(O)C(F)(F)F,-15.23
10,Cl.Cl.O=C([C@@H]1CSCN1)N1CC2(CCNCC2)c2cc(Cl)ccc21,3.414
11,O=C(Nc1cccc2c1CCCC2)C1CCCN1c1nccs1 (stereo unspecified),50.83
12,Cc1cccc(CN2C(=O)CCC23CCN(C(=O)c2ccco2)CC3)n1.O=C(O)C(F)(F)F,-22.73
13,Cc1ccc(-n2nnc(C(=O)NCC3CCCCC3)n2)cc1,10.71
14,Cc1ccc2c(c1)CCC2NCc1c(C)nn(C)c1N1CCOCC1.Cl (stereo unspecified),-16.61
15,CCOC(=O)CNC(=O)C1OC(c2ccccc2)=NN1C(C)=O (stereo unspecified),54.14
16,COCCO[C@H]1CCN(Cc2ccsc2)[C@H]1Cc1cccnc1.O=C(O)C(F)(F)F.O=C(O)C(F)(F)F,-33.79
17,Cc1cc(C)n(-c2nc(NCCCO)c3c4c(sc3n2)CCCC4)n1,101.1
18,CN(C)CCN(C)C(=O)Cn1cccc2cc(-c3ccc(F)cc3)nc1-2,93.82
